This passage reports growth inhibition results from PubChem BioAssay (NCI).

Structures are written as SMILES. The panel holds about 79,000 compounds, 15% with a hit somewhere; the sample as a whole holds those more often. Activity calls are given as the source filed them. Rule as the data show it: active = growth inhibition above about 70%; inactive = the rest.

The first experiment can be described thus: NCI Yeast Anticancer Drug Screen. Data for the bub3 strain (AID 167). To be noted: S. cerevisiae bub3 mutant strain, at 50.0 µM, active compounds read high. In a few lines:
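Screening used yeast with an engineered genetic alteration affecting cell cycle control. Compound-exposed cultures were compared with vehicle cultures, and reduced growth was taken as inhibition.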
Consider `COC(OC)(c1ccccc1)C(Br)Br`, for which the growth inhibition was 90% (active).

With `Cc1ccc(S(=O)(=O)OCCc2ccc(Cl)cc2)cc1`, the growth inhibition is 71.2% (active).

With `O=C(CC(=O)c1ccncc1)c1ccccc1`, the growth inhibition is 97.6% (active).

In the case of `CCN1CCC(O)(/C=C/c2ccccc2)C(C(=O)/C=C/c2ccccc2)C1` (stereo not given), the growth inhibition is 98.9% (active).

With `O=C(O)c1cc(Br)ccc1OCc1ccc(Cl)cc1`, the growth inhibition was -2.25% (inactive).

In the case of `Cc1ccc(C2COc3cc(O)c(O)cc3C2)cc1` (stereo not given), the growth inhibition was 99.6% (active).

Regarding `COC(=O)c1c2oc3c(C(=O)OC)cccc3nc-2cc(N)c1=O`, the growth inhibition is 66.5% (inactive).

Take `CC(=O)NCCN(C)C`: the growth inhibition was 92.5% (active).

Regarding `N=c1scc(-c2ccccc2)n1/N=C/c1cccnc1`, the growth inhibition was 50.6% (inactive).

`C(=C/c1ccccc1)/C=N/Nc1ccccc1`: the growth inhibition was 36.5% (inactive).

In the case of `OC(Cc1ccc(Br)cc1)CN1CCC(c2ccccc2)CC1` (stereo not given), the growth inhibition is 87.8% (active).

As for `O=C1C(Cl)=C(Nc2ccc(S(=O)(=O)O)cc2)C(=O)c2ccccc21`, the growth inhibition was 99.5% (active).

With `CC1(CO)CCCC2(C)C3=C(CCCC3)CCC12` (stereo not given), the growth inhibition is 42% (inactive).

Regarding `Cc1cc2nc(CC(=O)c3ccc4ccccc4c3)c(=O)[nH]c2cc1C`, the growth inhibition was 89% (active).

Turning to `CN(CCO)CCn1cnc2c1c(=O)n(C)c(=O)n2C`, the growth inhibition was -7.15% (inactive).

`O=C1c2ccccc2CC(Br)c2ccccc21` (stereo not given): the growth inhibition was 42.5% (inactive).

Turning to `Cc1cccc2c(CBr)cc(=O)[nH]c12`, the growth inhibition was 94.2% (active).

`CC(=O)CC1CCC(=O)/C=C/C(=O)OC(CC(C)=O)CCC(=O)/C=C/C(=O)O1` (stereo not given): the growth inhibition is -17.1% (inactive).

In the case of `CCN(CC)CC(O)c1c(-c2ccccc2)c(-c2ccccc2)c2n1CCC2` (stereo not given), the growth inhibition is 92.6% (active).

For the molecule `CC1(C)CC[C@]2(C(=O)O)[C@H](O)C[C@]3(C)C(=CC[C@@H]4[C@@]5(C)CC[C@H](OC6OCC(O)C(O)C6OC6OCC(O)C(O)C6OC6OCC(O)C(O)C6O)C(C)(C)[C@@H]5CC[C@]43C)[C@@H]2C1` (stereo not given in full), the growth inhibition is 48.8% (inactive).

As to `Cc1ccc(NC(=O)/C(CC(=O)c2sc(Nc3ccc(Cl)c(Cl)c3)nc2C)=N\Nc2ccc([N+](=O)[O-])cc2[N+](=O)[O-])c(C)c1`, the growth inhibition was 96.8% (active).

`CC(=O)N=C1N(/C=C2\C(=O)Oc3ccccc3C2=O)C(=O)/C(=C/c2ccc(Cl)cc2Cl)N1C`: the growth inhibition is 93.4% (active).

`COC1OC2COC(c3ccccc3)OC2C(NC(=S)SCc2ccccc2)C1O` (stereo not given): the growth inhibition is 99.2% (active).

On to `O=C(CCN1CCCCC1)N1CCc2c([nH]c3ccccc23)C1c1cccnc1` (stereo not given), for which the growth inhibition is -0.3% (inactive).

Consider `Cc1ccc(Sc2ccc(C)cc2[N+](=O)[O-])c([N+](=O)[O-])c1`, for which the growth inhibition was 29.1% (inactive).

With `O=c1c2cc3ccccc3cc2c(=O)n2n1CC=CC2`, the growth inhibition was -0.8% (inactive).

With `ClC(Cl)=C1C(=C(Cl)Cl)C(Cl)(Cl)C1(Cl)Cl`, the growth inhibition is 91.2% (active).

As to `Cc1c(C(=O)N(CCO)CCO)[n+](=O)c2ccccc2n1[O-]`, the growth inhibition is -5.1% (inactive).

As for `CN(C)c1cc(N(C)C)c2cc(-c3ccccc3)sc2n1`, the growth inhibition is 64% (inactive).

Consider `O=C(Nc1ccccc1O)/C(Cl)=C/Cl`, for which the growth inhibition was 94.8% (active).

For `Cc1ccccc1SCc1nc2ccccc2c(C)[n+]1[O-]`, the growth inhibition was 59% (inactive).

For `Oc1ccc2c(ccc3ccccc32)c1`, the growth inhibition was 99% (active).

`O=C1c2ccccc2C(=O)N1C(=NCc1ccccc1)c1ccccc1`: the growth inhibition was 55.2% (inactive).

As to `Cc1cc(Cl)cc2c1OCN(C)C2`, the growth inhibition is 99% (active).

In the case of `CC(C)C(=O)/C=C/c1ccc(Cl)cc1Cl`, the growth inhibition was 69.4% (inactive).

As to `CC(C)C(=O)c1ccc([N+](=O)[O-])o1`, the growth inhibition was 99.1% (active).

For the molecule `CSc1c(S(C)=O)c2ccccc2n1C` (stereo not given), the growth inhibition is -39.5% (inactive).

Consider `O=C(CCCCN1CCN2c3ccccc3CCC2C1)c1ccccc1` (stereo not given), for which the growth inhibition was 53.8% (inactive).

Turning to `COC(=O)c1ccc(C)cc1CC1Cc2cc(C)ccc2C1=O` (stereo not given), the growth inhibition is 64.2% (inactive).

Regarding `Cc1cc(Nc2ccc(N=Nc3ccc(O)c4ncccc34)cc2)nc(C)n1`, the growth inhibition was 60.9% (inactive).

A short description of another experiment: NCI Yeast Anticancer Drug Screen. Data for the mlh1 rad18 strain (AID 175). To be noted: S. cerevisiae mlh1 rad18 strain growth inhibition; at 5.0 µM (retest, dose inferred, filed as 0.5); active compounds read high. In a few lines:
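Growth inhibition of the yeast strain was measured after compound exposure and expressed relative to vehicle-treated controls. The strain carries defined defects in DNA damage repair.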
Regarding `COC(OC)(c1ccccc1)C(Br)Br`, the growth inhibition was -12% (inactive).

Consider `Cc1ccc(S(=O)(=O)OCCc2ccc(Cl)cc2)cc1`, for which the growth inhibition was -14% (inactive).

In the case of `O=C(CC(=O)c1ccncc1)c1ccccc1`, the growth inhibition was 0% (inactive).

Consider `CCN1CCC(O)(/C=C/c2ccccc2)C(C(=O)/C=C/c2ccccc2)C1` (stereo not given), for which the growth inhibition is 19% (inactive).

`O=C(O)c1cc(Br)ccc1OCc1ccc(Cl)cc1`: the growth inhibition is -8% (inactive).

Consider `Cc1ccc(C2COc3cc(O)c(O)cc3C2)cc1` (stereo not given), for which the growth inhibition was 51% (inactive).

Turning to `COC(=O)c1c2oc3c(C(=O)OC)cccc3nc-2cc(N)c1=O`, the growth inhibition is 3% (inactive).

On to `CC(=O)NCCN(C)C`, for which the growth inhibition is 4% (inactive).

With `N=c1scc(-c2ccccc2)n1/N=C/c1cccnc1`, the growth inhibition is -14% (inactive).

In the case of `C(=C/c1ccccc1)/C=N/Nc1ccccc1`, the growth inhibition was -107% (inactive).

Regarding `OC(Cc1ccc(Br)cc1)CN1CCC(c2ccccc2)CC1` (stereo not given), the growth inhibition was 88% (active).

For the molecule `O=C1C(Cl)=C(Nc2ccc(S(=O)(=O)O)cc2)C(=O)c2ccccc21`, the growth inhibition was 26% (inactive).

As for `CC1(CO)CCCC2(C)C3=C(CCCC3)CCC12` (stereo not given), the growth inhibition was -108% (inactive).

For `Cc1cc2nc(CC(=O)c3ccc4ccccc4c3)c(=O)[nH]c2cc1C`, the growth inhibition is -16% (inactive).

Take `CN(CCO)CCn1cnc2c1c(=O)n(C)c(=O)n2C`: the growth inhibition was -11% (inactive).

`O=C1c2ccccc2CC(Br)c2ccccc21` (stereo not given): the growth inhibition is 1% (inactive).

As to `Cc1cccc2c(CBr)cc(=O)[nH]c12`, the growth inhibition was 35% (inactive).

In the case of `CC(=O)CC1CCC(=O)/C=C/C(=O)OC(CC(C)=O)CCC(=O)/C=C/C(=O)O1` (stereo not given), the growth inhibition is 17% (inactive).

Regarding `CCN(CC)CC(O)c1c(-c2ccccc2)c(-c2ccccc2)c2n1CCC2` (stereo not given), the growth inhibition is -9% (inactive).

`CC1(C)CC[C@]2(C(=O)O)[C@H](O)C[C@]3(C)C(=CC[C@@H]4[C@@]5(C)CC[C@H](OC6OCC(O)C(O)C6OC6OCC(O)C(O)C6OC6OCC(O)C(O)C6O)C(C)(C)[C@@H]5CC[C@]43C)[C@@H]2C1` (stereo not given in full): the growth inhibition was 5% (inactive).

As to `Cc1ccc(NC(=O)/C(CC(=O)c2sc(Nc3ccc(Cl)c(Cl)c3)nc2C)=N\Nc2ccc([N+](=O)[O-])cc2[N+](=O)[O-])c(C)c1`, the growth inhibition is 5% (inactive).

With `CC(=O)N=C1N(/C=C2\C(=O)Oc3ccccc3C2=O)C(=O)/C(=C/c2ccc(Cl)cc2Cl)N1C`, the growth inhibition is -4% (inactive).

Regarding `COC1OC2COC(c3ccccc3)OC2C(NC(=S)SCc2ccccc2)C1O` (stereo not given), the growth inhibition was 7% (inactive).

Regarding `O=C(CCN1CCCCC1)N1CCc2c([nH]c3ccccc23)C1c1cccnc1` (stereo not given), the growth inhibition is 2% (inactive).

For the molecule `Cc1ccc(Sc2ccc(C)cc2[N+](=O)[O-])c([N+](=O)[O-])c1`, the growth inhibition was 43% (inactive).

Turning to `O=c1c2cc3ccccc3cc2c(=O)n2n1CC=CC2`, the growth inhibition was 25% (inactive).

`ClC(Cl)=C1C(=C(Cl)Cl)C(Cl)(Cl)C1(Cl)Cl`: the growth inhibition is 74% (active).

For the molecule `Cc1c(C(=O)N(CCO)CCO)[n+](=O)c2ccccc2n1[O-]`, the growth inhibition is 31% (inactive).

Turning to `CN(C)c1cc(N(C)C)c2cc(-c3ccccc3)sc2n1`, the growth inhibition is 1% (inactive).

For the molecule `O=C(Nc1ccccc1O)/C(Cl)=C/Cl`, the growth inhibition was -134% (inactive).

For `Cc1ccccc1SCc1nc2ccccc2c(C)[n+]1[O-]`, the growth inhibition is 42% (inactive).

For the molecule `Oc1ccc2c(ccc3ccccc32)c1`, the growth inhibition is -1% (inactive).

In the case of `O=C1c2ccccc2C(=O)N1C(=NCc1ccccc1)c1ccccc1`, the growth inhibition is 4% (inactive).

Regarding `Cc1cc(Cl)cc2c1OCN(C)C2`, the growth inhibition was 0% (inactive).

On to `CC(C)C(=O)/C=C/c1ccc(Cl)cc1Cl`, for which the growth inhibition is -5% (inactive).

Take `CC(C)C(=O)c1ccc([N+](=O)[O-])o1`: the growth inhibition was 6% (inactive).

On to `CSc1c(S(C)=O)c2ccccc2n1C` (stereo not given), for which the growth inhibition was 27% (inactive).

As to `O=C(CCCCN1CCN2c3ccccc3CCC2C1)c1ccccc1` (stereo not given), the growth inhibition was 38% (inactive).

For the molecule `COC(=O)c1ccc(C)cc1CC1Cc2cc(C)ccc2C1=O` (stereo not given), the growth inhibition is -12% (inactive).

Take `Cc1cc(Nc2ccc(N=Nc3ccc(O)c4ncccc34)cc2)nc(C)n1`: the growth inhibition is 0% (inactive).
